Results reported in PubChem BioAssay AID1159580 (chemical genetic matrix, 2015).
Among all 5,500 compounds or so, about 2,000 (36%) were called active. Roughly 18% stayed inconclusive and do not appear here. Rule as the data show it: active = normalized growth mostly below about 0.91 (no sharp cut-off); inconclusive = no clear call, values can overlap the other calls; inactive = mostly above about 0.92. The list shows a part of the results.

Experiment: chemical genetic growth profiling, strain panel (AID 1159580);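 also: tested at 20 µM; growth read once vehicle control cultures reached saturation at 30 °C; 1 = growth at the plate median or of vehicle wells; lower values mean less growth of the strain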
Settings: growth OD

Measured: normalized growth

CC(=O)Nc1c(I)cc(I)c(C(=O)O)c1I
inactive: S. cerevisiae deletion strains, locus YJR075W, strain HOC1, active compounds read low 1 | S. cerevisiae deletion strains, locus YKL009W, strain mrt4, active compounds read low 0.978 | S. cerevisiae deletion strains, locus YKL068W, active compounds read low 0.986 | S. cerevisiae deletion strains, locus YKL085W, strain MDH1 (second series), active compounds read low 1.01 | S. cerevisiae deletion strains, locus YKL085W, strain MDH1, active compounds read low 1.01 | S. cerevisiae deletion strains, locus YKL160W, strain elf1, active compounds read low 0.985 | S. cerevisiae deletion strains, locus YKL190W, strain CNB1, active compounds read low 1.02 | S. cerevisiae deletion strains, locus YKR001C, strain vps1, active compounds read low 0.986 | S. cerevisiae deletion strains, locus YKR026C, strain gcn3, active compounds read low 0.975 | S. cerevisiae deletion strains, locus YKR091W, strain srl3, active compounds read low 0.981 | S. cerevisiae deletion strains, locus YLL001W, strain dnm1, active compounds read low 0.953 | S. cerevisiae deletion strains, locus YLL026W, active compounds read low 0.985 | S. cerevisiae deletion strains, locus YLL041C, strain sdh2, active compounds read low 0.972 | S. cerevisiae deletion strains, locus YLR027C, strain aat2, active compounds read low 0.981 | S. cerevisiae deletion strains, locus YLR039C, strain RIC1, active compounds read low 1.01 | S. cerevisiae deletion strains, locus YLR058C, strain SHM2, active compounds read low 0.994 | S. cerevisiae deletion strains, locus YLR102C, strain apc9, active compounds read low 0.991 | S. cerevisiae deletion strains, locus YLR113W, strain HOG1, active compounds read low 1 | S. cerevisiae deletion strains, locus YLR221C, strain rsa3, active compounds read low 1.01 | S. cerevisiae deletion strains, locus YLR258W, strain gsy2, active compounds read low 0.976 | S. cerevisiae deletion strains, locus YLR262C, strain YPT6 (second series), active compounds read low 0.971 | S. cerevisiae deletion strains, locus YLR262C, strain YPT6, active compounds read low 0.954 | S. cerevisiae deletion strains, locus YLR268W, strain sec22, active compounds read low 0.996 | S. cerevisiae deletion strains, locus YLR320W, strain mms22, active compounds read low 0.99 | S. cerevisiae deletion strains, locus YLR330W, strain CHS5, active compounds read low 0.998 | S. cerevisiae deletion strains, locus YLR342W, strain FKS1 (second series), active compounds read low 1.04 | S. cerevisiae deletion strains, locus YLR342W, strain FKS1, active compounds read low 0.978 | S. cerevisiae deletion strains, locus YLR357W, strain rsc2, active compounds read low 1 | S. cerevisiae deletion strains, locus YLR370C, strain arc18, active compounds read low 0.989 | S. cerevisiae deletion strains, locus YLR371W, strain rom2, active compounds read low 0.993 | S. cerevisiae deletion strains, locus YLR384C, strain iki3, active compounds read low 0.98 | S. cerevisiae deletion strains, locus YLR418C, strain cdc73, active compounds read low 0.99 | S. cerevisiae deletion strains, locus YML016C, strain PPZ1, active compounds read low 0.993 | S. cerevisiae deletion strains, locus YML032C, strain rad52, active compounds read low 0.987 | S. cerevisiae deletion strains, locus YML120C, strain ndi1, active compounds read low 0.981 | S. cerevisiae deletion strains, locus YML124C, strain tub3, active compounds read low 0.988 | S. cerevisiae deletion strains, locus YMR058W, strain fet3, active compounds read low 0.989 | S. cerevisiae deletion strains, locus YMR078C, strain ctf18, active compounds read low 0.988 | S. cerevisiae deletion strains, locus YMR125W, strain sto1, active compounds read low 0.96 | S. cerevisiae deletion strains, locus YMR129W, active compounds read low 0.96 | S. cerevisiae deletion strains, locus YMR205C, strain PFK2, active compounds read low 0.977 | S. cerevisiae deletion strains, locus YMR223W, strain ubp8, active compounds read low 0.972 | S. cerevisiae deletion strains, locus YMR231W, strain pep5, active compounds read low 0.982 | S. cerevisiae deletion strains, locus YMR263W, strain SAP30, active compounds read low 1.01 | S. cerevisiae deletion strains, locus YMR307W, strain GAS1, active compounds read low 1.07 | S. cerevisiae deletion strains, locus YNL067W, strain RPL9B, active compounds read low 1 | S. cerevisiae deletion strains, locus YNL071W, strain lat1, active compounds read low 0.987 | S. cerevisiae deletion strains, locus YNL128W, strain TEP1, active compounds read low 1.01 | S. cerevisiae deletion strains, locus YNL153C, strain GIM3, active compounds read low 0.993 | S. cerevisiae deletion strains, locus YNL183C, strain NPR1, active compounds read low 0.968 | S. cerevisiae deletion strains, locus YNL209W, strain ssb2, active compounds read low 0.99 | S. cerevisiae deletion strains, locus YNL233W, strain BNI4, active compounds read low 0.998 | S. cerevisiae deletion strains, locus YNL248C, strain rpa49, active compounds read low 0.992 | S. cerevisiae deletion strains, locus YNL250W, strain rad50, active compounds read low 0.986 | S. cerevisiae deletion strains, locus YNL271C, strain bni1, active compounds read low 0.989 | S. cerevisiae deletion strains, locus YNL298W, strain CLA4, active compounds read low 0.986 | S. cerevisiae deletion strains, locus YNL307C, strain MCK1, active compounds read low 0.987 | S. cerevisiae deletion strains, locus YNL322C, strain KRE1 (second series), active compounds read low 0.971 | S. cerevisiae deletion strains, locus YNL322C, strain KRE1, active compounds read low 1 | S. cerevisiae deletion strains, locus YNR049C, strain mso1, active compounds read low 0.993 | S. cerevisiae deletion strains, locus YNR052C, strain pop2, active compounds read low 0.999 | S. cerevisiae deletion strains, locus YOL006C, strain TOP1, active compounds read low 1.02 | S. cerevisiae deletion strains, locus YOL012C, strain htz1 0.771 | S. cerevisiae deletion strains, locus YOL147C, strain pex11, active compounds read low 0.992 | S. cerevisiae deletion strains, locus YOR001W, strain rrp6, active compounds read low 0.976 | S. cerevisiae deletion strains, locus YOR061W, strain CKA2, active compounds read low 1 | S. cerevisiae deletion strains, locus YOR069W, strain VPS5, active compounds read low 0.988 | S. cerevisiae deletion strains, locus YOR070C, strain gyp1, active compounds read low 0.988 | S. cerevisiae deletion strains, locus YOR080W, strain dia2, active compounds read low 0.975 | S. cerevisiae deletion strains, locus YOR083W, strain WHI5, active compounds read low 0.984 | S. cerevisiae deletion strains, locus YOR106W, strain vam3, active compounds read low 0.964 | S. cerevisiae deletion strains, locus YOR136W, strain idh2, active compounds read low 0.987 | S. cerevisiae deletion strains, locus YOR144C, strain elg1, active compounds read low 0.995 | S. cerevisiae deletion strains, locus YOR184W, strain ser1, active compounds read low 0.969 | S. cerevisiae deletion strains, locus YOR231W, strain MKK1, active compounds read low 1.02 | S. cerevisiae deletion strains, locus YOR265W, strain rbl2, active compounds read low 0.98 | S. cerevisiae deletion strains, locus YOR270C, strain vph1, active compounds read low 0.951 | S. cerevisiae deletion strains, locus YOR290C, strain snf2, active compounds read low 1 | S. cerevisiae deletion strains, locus YOR316C, strain cot1, active compounds read low 0.991 | S. cerevisiae deletion strains, locus YPL051W, strain arl3, active compounds read low 0.981 | S. cerevisiae deletion strains, locus YPL055C, strain LGE1, active compounds read low 1.05 | S. cerevisiae deletion strains, locus YPL078C, strain atp4, active compounds read low 0.961 | S. cerevisiae deletion strains, locus YPL106C, strain sse1, active compounds read low 0.981 | S. cerevisiae deletion strains, locus YPL240C, strain hsp82, active compounds read low 0.972 | S. cerevisiae deletion strains, locus YPL241C, strain CIN2, active compounds read low 1.01 | S. cerevisiae deletion strains, locus YPL256C, strain CLN2, active compounds read low 1.02 | S. cerevisiae deletion strains, locus YPR119W, strain clb2, active compounds read low 0.986 | S. cerevisiae deletion strains, locus YPR141C, strain kar3, active compounds read low 0.981 | S. cerevisiae deletion strains, locus YPR163C, strain tif3, active compounds read low 0.997 | S. cerevisiae deletion strains, locus YPR167C, strain met16, active compounds read low 0.983 | S. cerevisiae deletion strains, strain wtn01, active compounds read low 0.986 | S. cerevisiae strains, strain wild type, active compounds read low 1.05
